From PubChem BioAssay
M1 PAM parental = counter-screen for M1 PAMs: effect in parental CHO-K1 cells; AID 602247; activation, % at 3 µM; ATP EC20, Fluo-8 calcium fluorescence; 0% at ATP EC20, 100% at ATP max; 360,000 compounds, 0.02% hits;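 active means activation above the run cutoff, the mean activation of all test compounds plus 3 SD, cut at about 40% in these data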;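 further: peak over basal fluorescence ratio in a 140 s read after ATP addition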
M1 ag parental = M1 agonist counterscreen hit in parental CHO-K1 cells; Fluo-8 calcium fluorescence; scaled to maximal ATP response, vehicle zero; activation, % at 3 µM; 360,000 compounds, 0.48% hits; in the data active means activation above about 15%;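 further: untransfected CHO-K1 host cells lacking M1 receptor as counterscreen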
M1 PAM = positive allosteric modulators of human M1 muscarinic receptor. 360,000 compounds, 0.088% hits. P11229. activation, % at 3 µM. CHO-K1 hM1, Fluo-8 calcium fluorescence, ACh EC20; 0% = ACh EC20, 100% = maximal ACh. AID 588819; in the data active means activation above about 19%, passing the limit was not always enough
Target sequence (P11229 whole entry, looked up): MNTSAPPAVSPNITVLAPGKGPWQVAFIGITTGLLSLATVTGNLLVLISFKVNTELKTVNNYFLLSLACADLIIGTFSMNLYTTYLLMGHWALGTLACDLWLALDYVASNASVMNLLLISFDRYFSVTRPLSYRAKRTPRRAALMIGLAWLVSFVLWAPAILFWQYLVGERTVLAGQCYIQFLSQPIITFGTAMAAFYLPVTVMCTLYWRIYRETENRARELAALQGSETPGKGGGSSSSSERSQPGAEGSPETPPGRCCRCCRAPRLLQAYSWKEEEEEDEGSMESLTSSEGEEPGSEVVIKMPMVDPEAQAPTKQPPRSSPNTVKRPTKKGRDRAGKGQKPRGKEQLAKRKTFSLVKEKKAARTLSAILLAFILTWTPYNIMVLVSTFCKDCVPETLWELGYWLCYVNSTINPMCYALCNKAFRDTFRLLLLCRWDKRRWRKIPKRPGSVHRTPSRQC
CHRM1 agonist = human M1 muscarinic receptor agonism; CHO-K1 hM1, Fluo-8 calcium fluorescence, agonist mode; 0% DMSO, 100% acetylcholine EC100; P11229; AID 588814; activation, % at 3 µM; 360,000 compounds, 0.33% hits;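 active means activation above the run's mean compound activation plus 3 SD, cut at about 16% in these data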;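 further: peak over basal fluorescence ratio within a 140 s kinetic read after compound addition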
CHO-K1 Ca antag = nonselective inhibitor or artifact in parental CHO-K1 cells; ATP-induced calcium, Fluo-8 fluorescence; inhibition, % at 3 µM; 360,000 compounds, 0.6% hits; AID 602250;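 active means inhibition above a per-plate cutoff, the plate's mean sample inhibition plus 3 SD, cut at about 24% in these data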;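 further: 0% = DMSO plus EC80 ATP and 100% = DMSO alone without ATP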
M1 antag = blocks human M1 muscarinic receptor | P11229 | CHO-K1 hM1, Fluo-8 calcium fluorescence, ACh EC80 antagonist | inhibition, % at 3 µM | 360,000 compounds, 1.3% hits | AID 588852;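 active means percent inhibition above its own plate's cutoff, namely the mean of that plate's compound wells plus 3 SD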;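 further: peak over basal fluorescence ratio during 140 s after agonist addition; 0% = ACh EC80 plus DMSO and 100% = DMSO alone without agonist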
An asterisk follows results filed as active; · = no result given. Rows were chosen to be rich in hits. Some 2.3% of all compounds tested hit in one or more screens of this group.

SMILES	M1 PAM parental	M1 ag parental	M1 PAM	CHRM1 agonist	CHO-K1 Ca antag	M1 antag
CCCN1CCN(C(=O)C2CCN(S(=O)(=O)c3c(C)noc3/C=C/c3ccc(C)cc3)CC2)CC1	11.1	1.6	-22.0	-4.8	-9.1	33.9*
COc1ccc(NC(=O)CSCC(=O)N(C)Cc2cccc(OC)c2OC)cc1	-33.0	-0.2	1.1	0.8	26.0*	-15.2
COCCNC(=O)c1ccc(N2CC3CC(C2)c2cccc(=O)n2C3)c(NC(=O)c2ccccc2Br)c1 (centres undefined)	0.5	0.2	3.4	22.4*	4.4	-8.2
CC1CCN(CCC(=O)N2CCCc3c2c(=O)oc2ccc(O)cc32)CC1	4.9	-0.1	-1.8	-6.4	-6.4	-2.4
O=C(NCCc1ccccn1)c1cc2ccccc2o1	-7.4	0.3	1.0	-2.9	1.8	3.0
O=C1c2cccc3c(N4CCCCC4)ccc(c23)C(=O)N1c1cccc(O)c1	-1.3	30.5*	-6.6	36.2*	23.4	31.9*
Brc1ccc2ncnc(Nc3cccc4ccccc34)c2c1	12.5	19.4*	2.5	12.0	-11.9	-4.8
COc1ccc(OC)c(NC(=O)Nc2ccc(Cl)cc2)c1	-11.8	1.0	-3.2	-3.6	8.1	5.4
CCOC(=O)C1CCCN(C(=O)C2CCN(C(=O)Nc3ccccc3)CC2)C1 (centres undefined)	21.4	1.0	8.4	0.9	-10.1	-16.9
CCC(C)c1ccccc1NC(=O)C(C)OC(=O)c1ccco1 (centres undefined)	21.7	4.6	14.2	-3.3	-4.8	-14.7
Cc1ccc(C(=O)/C=C/NCc2ccc(F)cc2)cc1	-6.0	0.0	14.9	0.6	25.0*	-8.7
CC(C)C[C@H]1CN(CCCC[C@H]2CNC(=O)C(=O)N2CCc2ccc(O)cc2)C(=O)C(=O)N1Cc1ccccc1	1.1	0.3	·	·	-7.2	·
COc1ccccc1CNC(=O)CN(C)CC(=O)Nc1ccccc1Br	12.9	0.3	0.0	-1.6	-14.3	-2.5
Fc1ccc(-n2cc(-c3ccccc3)c3c(N4CCOCC4)ncnc32)cc1	-4.3	5.2	-10.0	-1.8	-5.0	33.2*
COc1ccc(CCC(=O)NCCS(=O)(=O)N2CCN(c3ccccc3)CC2)cc1	1.5	9.4	15.8	4.5	-3.8	-2.9
COC1OC(c2ccccc2)=C(c2ccc(C(N)=O)cc2)c2ccc(F)cc21 (centres undefined)	13.3	1.4	·	·	-11.0	·
COc1ccc(NC(=O)[C@@H](NC(=O)c2ccccc2F)C(C)C)cc1S(=O)(=O)N1CCOCC1	0.4	1.0	1.9	-6.7	-9.2	-2.6
Cc1ccc(Cl)cc1-c1cc(C(=O)NCc2cc(C(F)(F)F)cc(C(F)(F)F)c2)[nH]n1	11.4	1.2	-24.0	-3.3	-3.2	46.5*
COc1ccc(OC)c(/C=C/C(=O)OCC(=O)N2CCN(S(=O)(=O)c3ccc(C)cc3C)CC2)c1	-10.2	0.2	-4.2	-0.7	0.2	-0.1
N#Cc1cc2c(=O)n3ccccc3nc2n(-c2ccccc2Cl)c1=O	24.3	0.7	1.1	-6.6	1.8	0.8
COc1ccc(C(CNC(=O)c2ccc(NS(=O)(=O)c3ccc(F)c(C)c3)cc2)N2CCCC2)cc1 (centres undefined)	17.0	1.0	-28.5	-8.2	-6.8	73.1*
CN1CCN(CCc2nc3cc(NC(=O)c4ccco4)ccc3n2C)CC1	14.6	0.4	11.3	-3.0	-15.6	-10.9
CCCCNc1c(-c2cccc(-c3ccc(OC)cc3)c2)nc2ccc(C)cn12	-7.8	6.6	-30.6	-7.8	8.0	59.0*
O=C(Nc1cccc(C(F)(F)F)c1)N1CCC(c2nc(-c3ccc(F)cc3)no2)CC1	-4.6	9.2	-34.1	-9.4	-0.6	65.4*
Cc1ccccc1NC(=O)c1sc2nc[nH]c(=O)c2c1C	-14.2	-0.4	11.4	-2.5	23.9*	3.5
SMILES	M1 PAM parental	M1 ag parental	M1 PAM	CHRM1 agonist	CHO-K1 Ca antag	M1 antag
O=S(=O)(Nc1cccc(F)c1)c1cccc2nsnc12	17.0	4.5	6.7	-8.9	-7.9	-4.6
COc1cccc(N/C=C/C(=O)c2ccc(OC)c(OC)c2)c1	12.1	0.9	-0.3	-2.9	-2.3	-10.1
CCOC(=O)CNC(=O)CNC(=O)c1nn(-c2ccc(OC)c(OC)c2)c(=O)c2ccccc12	-0.8	2.2	10.6	-0.7	-16.7	-9.6
CN(CC(=O)Nc1cccc(F)c1)CC(=O)Nc1cccc(S(=O)(=O)N(C)c2ccccc2)c1	7.8	10.8	-7.9	-3.0	-7.8	16.6
O=C(OC1CC2CC1[C@H]1CCCCN1C2=O)N1CCC(c2ccccc2)CC1 (some centres undefined)	8.6	1.7	·	·	-9.1	·
O=C1CCCN2N=C(SCC(=O)Nc3ccc(Cl)cc3)SC2=N1	6.1	12.9	0.2	-1.1	-3.6	-3.6
CC(C)Cc1ccc(C(C)C(=O)Nc2ccccc2O)cc1 (centres undefined)	-8.4	38.2*	-16.7	35.5*	45.8*	69.1*
CC(=O)Nc1nc(=S)n(-c2ccccc2)[nH]1	8.3	0.0	-1.8	-3.9	-3.5	4.9
CCOc1cc(/C=N/NC(=O)CCn2nc(C)cc2C)ccc1O	3.5	0.9	1.7	0.5	-3.9	-2.2
COc1ccc(C2C(C#N)=C(SCC(=O)Nc3ccc(C)cc3)NC3=C2C(=O)CC(C)(C)C3)cc1 (centres undefined)	0.4	0.1	-14.9	21.1*	-3.8	84.8*
COc1ccc(S(=O)(=O)N2CCN(C(=O)C3COc4ccccc4O3)CC2)cc1 (centres undefined)	12.3	6.4	-28.1	-6.0	-23.5	89.0*
CCCCN(C(=O)c1cc2c(s1)CCC2)c1c(N)n(CCCC)c(=O)[nH]c1=O	-16.0	-0.2	2.1	-3.1	-7.3	-6.9
COc1ccc(NS(=O)(=O)c2ccc(C(=O)NCC3(N4CCOCC4)CCCCC3)cc2)cc1	17.2	15.5*	4.2	15.3	-11.8	-6.9
NC(=O)C1CCN(Cc2ccc(OCc3ccccc3)cc2)CC1	8.4	0.5	-17.4	-9.5	3.1	27.0
CC(c1ccco1)N(C(=O)c1ccc(Cl)c([N+](=O)[O-])c1)c1ccccn1 (centres undefined)	0.3	1.7	0.6	-7.8	-11.7	-6.5
CC(=O)OCC1(C)CN(c2ccccc2)N(C(=O)c2ccc(F)cc2)C1=O (centres undefined)	9.6	1.2	-1.3	-0.7	-8.9	-3.9
O=C(OCCN1CCCC1)C1(c2ccccc2)CCCC1	20.9	0.8	-23.1	-5.2	-0.9	98.6*
O=C(O)CCCC(=O)Nc1ccn(-c2ccccc2)n1	13.5	0.2	5.2	-2.0	-1.0	-23.3
Nc1nnc(CSCc2ccc(Cl)cc2)s1	-6.9	-0.1	-4.3	-3.9	14.9	11.1
FC(F)(F)c1cccc(NC(=S)NCc2ccc(Cl)cc2)c1	8.8	16.9*	-16.1	1.9	22.0	22.6
O=C(N/N=C/c1ccncc1)c1ccc(OCc2ccccc2)cc1	15.2	3.2	1.4	20.5*	-6.7	-1.9
